# Results: PubChem BioAssay AID1508601 (ICCB-Longwood Screening Facility, Harvard Medical School, 2020)
# Where “and” joins values, the source holds several entries; their conditions need not be identical. Identical values can stand only once. The whole screen tested about 5,700 compounds, of which about 85 (1%) were called active. Rule as the data show it: active = p53-positive nuclei above about 36% (passing the limit was not always enough); inactive = the rest. The list comes from a sample in which actives are over-represented; it also holds similar structures and randomly drawn compounds.
# Columns and labels:
# [1] = nuclear p53 accumulation, HPV+ cells – imaging, p53-positive nuclei imaging, 24 h, 48 h (AID 1508601); conditions: 24/48 h
# [2] = target: Cellular tumor antigen p53 (Homo sapiens) (UniProt P04637); assay: as above; conditions: 24/48 h, stronger effect = higher value
# [3] = measured here: cell number at 24 h, Library stock concentration: 46 uM
# [4] = measured here: cell number at 24 h, Library stock concentration: 278 uM
# [5] = measured here: cell number at 24 h, Library stock concentration: 1.67 mM
# [6] = measured here: cell number at 24 h, Library stock concentration: 10 mM
# [7] = measured here: cell number at 48 h, Library stock concentration: 46 uM
# [8] = measured here: cell number at 48 h, Library stock concentration: 278 uM
# [9] = measured here: cell number at 48 h, Library stock concentration: 1.67 mM
# [10] = measured here: cell number at 48 h, Library stock concentration: 10 mM
# [11] = Library stock concentration: 46 uM
# [12] = Library stock concentration: 278 uM
# [13] = Library stock concentration: 1.67 mM
# [14] = Library stock concentration: 10 mM
# [15] = measured here: p53 positive nuclei at 24 h, Library stock concentration: 46 uM
# [16] = measured here: p53 positive nuclei at 24 h, Library stock concentration: 278 uM
# [17] = measured here: p53 positive nuclei at 24 h, Library stock concentration: 1.67 mM
# [18] = measured here: p53 positive nuclei at 24 h, Library stock concentration: 10 mM
# [19] = measured here: cell number at 24 h, Library stock concentration: 3.33 mM
# [20] = measured here: cell number at 48 h, Library stock concentration: 3.33 mM
# [21] = Library stock concentration: 3.33 mM
# [22] = measured here: p53 positive nuclei at 24 h, Library stock concentration: 3.33 mM
# Chain of Cellular tumor antigen p53 (Homo sapiens) (P04637 whole entry, looked up): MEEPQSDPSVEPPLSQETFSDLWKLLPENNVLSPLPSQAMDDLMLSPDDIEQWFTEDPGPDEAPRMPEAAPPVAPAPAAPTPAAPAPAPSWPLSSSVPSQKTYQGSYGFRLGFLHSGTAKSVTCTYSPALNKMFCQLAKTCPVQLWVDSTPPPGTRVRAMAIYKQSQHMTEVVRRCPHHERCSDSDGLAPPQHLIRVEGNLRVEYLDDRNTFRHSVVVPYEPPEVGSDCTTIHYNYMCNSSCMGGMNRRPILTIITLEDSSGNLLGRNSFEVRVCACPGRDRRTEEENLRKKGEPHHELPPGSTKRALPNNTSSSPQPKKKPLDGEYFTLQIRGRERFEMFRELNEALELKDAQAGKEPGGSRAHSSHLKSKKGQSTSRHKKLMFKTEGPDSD
compound,measurement,setting,value
COC(=O)C(NC(=O)c1cc(-c2ccccc2)nc2ccccc12)c1ccccc1 (stereo not drawn),"nuclei count, normalised",[1]; [3],105%
same,"nuclei count, normalised",[1]; [4],105%
same,"nuclei count, normalised",[1]; [5],93.3%
same,"nuclei count, normalised",[1]; [6],96.9%
same,"nuclei count, normalised",[1]; [7],111%
same,"nuclei count, normalised",[1]; [8],107%
same,"nuclei count, normalised",[1]; [9],100%
same,"nuclei count, normalised",[1]; [10],103%
same,"p53-positive nuclei, normalised",[2]; [11],-0.241% (inactive)
same,"p53-positive nuclei, normalised",[2]; [12],-0.232% (inactive)
same,"p53-positive nuclei, normalised",[2]; [13],-0.104% (inactive)
same,"p53-positive nuclei, normalised",[2]; [14],0.115% (inactive)
same,"p53-positive nuclei, normalised",[2]; [15],-0.21%
same,"p53-positive nuclei, normalised",[2]; [16],-0.0834%
same,"p53-positive nuclei, normalised",[2]; [17],0.359%
same,"p53-positive nuclei, normalised",[2]; [18],0.069%
O=C(O)c1cc(-c2ccccc2)nc2ccccc12,"nuclei count, normalised",[1]; [19],111%
same,"nuclei count, normalised",[1]; [20],106%
same,"p53-positive nuclei, normalised",[2]; [21],-0.105% (inactive)
same,"p53-positive nuclei, normalised",[2]; [22],-0.282%
COc1cc2ncc(-c3ccccc3)nc2cc1OC,"nuclei count, normalised",[1]; [19],78.5%
same,"nuclei count, normalised",[1]; [20],45.1%
same,"p53-positive nuclei, normalised",[2]; [21],55.2% (active)
same,"p53-positive nuclei, normalised",[2]; [22],3.05%
CCC(C(C)O)n1ncn(-c2ccc(N3CCN(c4ccc(OCC5CO[C@@](Cn6cncn6)(c6ccc(F)cc6F)C5)cc4)CC3)cc2)c1=O (stereo partly drawn),"nuclei count, normalised",[1]; [19],91.3%
same,"nuclei count, normalised",[1]; [20],91.4%
same,"p53-positive nuclei, normalised",[2]; [21],-0.489% (inactive)
same,"p53-positive nuclei, normalised",[2]; [22],-0.171%
CCOC(=O)c1sc(NC(=O)c2ccco2)c(SC#N)c1C,"nuclei count, normalised","[1]; measured here: cell number at 24 h, Library stock concentration: 500 nM",118%
same,"nuclei count, normalised","[1]; measured here: cell number at 24 h, Library stock concentration: 1.5 uM",119%
same,"nuclei count, normalised","[1]; measured here: cell number at 24 h, Library stock concentration: 4.6 uM",115%
same,"nuclei count, normalised","[1]; measured here: cell number at 24 h, Library stock concentration: 13.7 uM",107%
same,"nuclei count, normalised","[1]; measured here: cell number at 24 h, Library stock concentration: 41 uM",124%
same,"nuclei count, normalised","[1]; measured here: cell number at 24 h, Library stock concentration: 123 uM",109%
same,"nuclei count, normalised","[1]; measured here: cell number at 24 h, Library stock concentration: 370 uM",113%
same,"nuclei count, normalised","[1]; measured here: cell number at 24 h, Library stock concentration: 1.111 mM",114%
same,"nuclei count, normalised","[1]; measured here: cell number at 24 h, Library stock concentration: 3.333 mM",103%
same,"nuclei count, normalised",[1]; [6],97.4%
same,"nuclei count, normalised","[1]; measured here: cell number at 48 h, Library stock concentration: 500 nM",111%
same,"nuclei count, normalised","[1]; measured here: cell number at 48 h, Library stock concentration: 1.5 uM",109%
same,"nuclei count, normalised","[1]; measured here: cell number at 48 h, Library stock concentration: 4.6 uM",104%
same,"nuclei count, normalised","[1]; measured here: cell number at 48 h, Library stock concentration: 13.7 uM",103%
same,"nuclei count, normalised","[1]; measured here: cell number at 48 h, Library stock concentration: 41 uM",110%
same,"nuclei count, normalised","[1]; measured here: cell number at 48 h, Library stock concentration: 123 uM",106%
same,"nuclei count, normalised","[1]; measured here: cell number at 48 h, Library stock concentration: 370 uM",110%
same,"nuclei count, normalised","[1]; measured here: cell number at 48 h, Library stock concentration: 1.111 mM",112%
same,"nuclei count, normalised","[1]; measured here: cell number at 48 h, Library stock concentration: 3.333 mM",106%
same,"nuclei count, normalised",[1]; [10],101%
same,"p53-positive nuclei, normalised",[2]; Library stock concentration: 500 nM,0.102% (inactive)
same,"p53-positive nuclei, normalised",[2]; Library stock concentration: 1.5 uM,-0.24% (inactive)
same,"p53-positive nuclei, normalised",[2]; Library stock concentration: 4.6 uM,-0.158% (inactive)
same,"p53-positive nuclei, normalised",[2]; Library stock concentration: 13.7 uM,-0.0345% (inactive)
same,"p53-positive nuclei, normalised",[2]; Library stock concentration: 41 uM,0.07% (inactive)
same,"p53-positive nuclei, normalised",[2]; Library stock concentration: 123 uM,0.0394% (inactive)
same,"p53-positive nuclei, normalised",[2]; Library stock concentration: 370 uM,0.143% (inactive)
same,"p53-positive nuclei, normalised",[2]; Library stock concentration: 1.111 mM,0.138% (inactive)
same,"p53-positive nuclei, normalised",[2]; Library stock concentration: 3.333 mM,0.637% (inactive)
same,"p53-positive nuclei, normalised",[2]; [14],1.1% (inactive)
same,"p53-positive nuclei, normalised","[2]; measured here: p53 positive nuclei at 24 h, Library stock concentration: 500 nM",-0.0629%
same,"p53-positive nuclei, normalised","[2]; measured here: p53 positive nuclei at 24 h, Library stock concentration: 1.5 uM",-0.173%
same,"p53-positive nuclei, normalised","[2]; measured here: p53 positive nuclei at 24 h, Library stock concentration: 4.6 uM",-0.116%
same,"p53-positive nuclei, normalised","[2]; measured here: p53 positive nuclei at 24 h, Library stock concentration: 13.7 uM",-0.111%
same,"p53-positive nuclei, normalised","[2]; measured here: p53 positive nuclei at 24 h, Library stock concentration: 41 uM",-0.122%
same,"p53-positive nuclei, normalised","[2]; measured here: p53 positive nuclei at 24 h, Library stock concentration: 123 uM",0.00346%
same,"p53-positive nuclei, normalised","[2]; measured here: p53 positive nuclei at 24 h, Library stock concentration: 370 uM",0.0563%
same,"p53-positive nuclei, normalised","[2]; measured here: p53 positive nuclei at 24 h, Library stock concentration: 1.111 mM",0.34%
same,"p53-positive nuclei, normalised","[2]; measured here: p53 positive nuclei at 24 h, Library stock concentration: 3.333 mM",1.08%
same,"p53-positive nuclei, normalised",[2]; [18],2.09%
CN1CCc2c(c3ccccc3n2Cc2ccc(C(=O)NO)cc2)C1,"nuclei count, normalised",[1]; [3],117%
same,"nuclei count, normalised",[1]; [4],120%
same,"nuclei count, normalised",[1]; [5],115%
same,"nuclei count, normalised",[1]; [19],110% and 92.2%
same,"nuclei count, normalised",[1]; [6],114%
same,"nuclei count, normalised",[1]; [7],119%
same,"nuclei count, normalised",[1]; [8],116%
same,"nuclei count, normalised",[1]; [9],110%
same,"nuclei count, normalised",[1]; [20],102% and 95.4%
same,"nuclei count, normalised",[1]; [10],107%
same,"p53-positive nuclei, normalised",[2]; [11],-0.237% (inactive)
same,"p53-positive nuclei, normalised",[2]; [12],0.0738% (inactive)
same,"p53-positive nuclei, normalised",[2]; [13],0.201% (inactive)
same,"p53-positive nuclei, normalised",[2]; [21],-0.139% (inactive) and -0.349% (inactive)
same,"p53-positive nuclei, normalised",[2]; [14],-0.117% (inactive)
same,"p53-positive nuclei, normalised",[2]; [15],-0.158%
same,"p53-positive nuclei, normalised",[2]; [16],-0.207%
same,"p53-positive nuclei, normalised",[2]; [17],-0.0538%
same,"p53-positive nuclei, normalised",[2]; [22],-0.314% and -0.356%
same,"p53-positive nuclei, normalised",[2]; [18],-0.152%
Cn1cc(CNCC2CCN(c3ncc(C(=O)NO)cn3)CC2)c2ccccc21,"nuclei count, normalised","[1]; measured here: cell number at 24 h, Library stock concentration: 80 uM",71%
same,"nuclei count, normalised","[1]; measured here: cell number at 24 h, Library stock concentration: 400 uM",49.1%
same,"nuclei count, normalised","[1]; measured here: cell number at 24 h, Library stock concentration: 2 mM",40.5%
same,"nuclei count, normalised",[1]; [19],36.3%
same,"nuclei count, normalised",[1]; [6],37.2%
same,"nuclei count, normalised","[1]; measured here: cell number at 48 h, Library stock concentration: 80 uM",55.2%
same,"nuclei count, normalised","[1]; measured here: cell number at 48 h, Library stock concentration: 400 uM",24%
same,"nuclei count, normalised","[1]; measured here: cell number at 48 h, Library stock concentration: 2 mM",20.2%
same,"nuclei count, normalised",[1]; [20],20.7%
same,"nuclei count, normalised",[1]; [10],23.5%
same,"p53-positive nuclei, normalised",[2]; Library stock concentration: 80 uM,20.9% (inactive)
same,"p53-positive nuclei, normalised",[2]; Library stock concentration: 400 uM,102% (active)
same,"p53-positive nuclei, normalised",[2]; Library stock concentration: 2 mM,92.2% (active)
same,"p53-positive nuclei, normalised",[2]; [21],111% (active)
same,"p53-positive nuclei, normalised",[2]; [14],108% (active)
same,"p53-positive nuclei, normalised","[2]; measured here: p53 positive nuclei at 24 h, Library stock concentration: 80 uM",43.9%
same,"p53-positive nuclei, normalised","[2]; measured here: p53 positive nuclei at 24 h, Library stock concentration: 400 uM",92.9%
same,"p53-positive nuclei, normalised","[2]; measured here: p53 positive nuclei at 24 h, Library stock concentration: 2 mM",103%
same,"p53-positive nuclei, normalised",[2]; [22],96.9%
same,"p53-positive nuclei, normalised",[2]; [18],120%
